The source of these data is PubChem BioAssay.

Test [1] addresses Cell division control protein 42 homolog (Homo sapiens) (UniProt P60953). The experiment in a line: wildtype Cdc42 GTP-binding inhibitors, dose response, biochemical, multiplex bead flow cytometry, Bodipy-FL-GTP (AID 1334;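 active = fitted half-maximal concentration within the tested range, moderate curve steepness, significant signal drop, and little compound fluorescence or bead-linkage interference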). To be noted: bead-based flow cytometry, Bodipy-FL-GTP binding to GST-Cdc42; at 100 µM (top of the series) unless noted. On the technique in general: Flow cytometry measures light scatter and fluorescence of single cells or particles in a stream.

Test [2] deals with GTPase HRas (Homo sapiens) (UniProt P01112). The experiment in a line: inhibitors of GTP binding to wildtype Ras, dose response, biochemical, multiplex bead flow cytometry (AID 1335;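 active = fitted half-maximal concentration within 10 nM to 100 µM, steepness 0.5 to 2, significant signal drop, low assay interference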). To be noted: bead-based flow cytometry, Bodipy-GTP binding to GST-Ras; at 100 µM (top of the series) unless noted.
Chain of GTPase HRas (Homo sapiens) (P01112 whole entry, looked up): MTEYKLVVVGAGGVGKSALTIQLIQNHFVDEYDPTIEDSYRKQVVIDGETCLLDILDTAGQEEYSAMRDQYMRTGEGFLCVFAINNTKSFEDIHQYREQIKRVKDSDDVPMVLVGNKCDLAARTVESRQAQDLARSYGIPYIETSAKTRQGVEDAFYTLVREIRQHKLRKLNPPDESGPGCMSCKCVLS
The test system of test [3] is Ras-related protein Rab-7a (dog), GTP binding. The test can be described thus: Rab7 GTP binding inhibitors, potency, dose response, biochemical, wildtype, multiplex bead flow cytometry (AID 1336; call rule not given here).
Test [4] has as its target GTPase HRas (Homo sapiens) (UniProt P01112). The experiment in a line: activated Ras mutant GTP binding inhibitors, dose response, biochemical, multiplex bead flow cytometry (AID 1341;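 active = dose-response curve with midpoint inside the tested range, moderate steepness, significant amplitude and little compound fluorescence or bead-attachment interference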;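 also: GST-tagged constitutively activated Ras mutant immobilized on beads and multiplexed with other GTPases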).
For test [5], the target named is Ras-related C3 botulinum toxin substrate 1 (Homo sapiens) (UniProt P63000). The test can be described thus: wildtype Rac1 GTP binding inhibitors, dose response, biochemical, multiplex bead flow cytometry (AID 1340). To be noted: GST-Rac1 beads, Bodipy-FL-GTP binding; at 100 µM (top of the series) unless noted.
Test [6] in a line: RPL19A-GFP modulators, yeast TOR pathway, confirmation, cell-based, S. cerevisiae, flow cytometry, cherry picks, mother/daughter gates (AID 2270;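 active = GFP response below 50% of the DMSO control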). Conditions: S. cerevisiae RPL19A-GFP strain, 3 h, at 10 µM, stronger effect = lower value, 100 = same GFP as DMSO wells.
The nature of test [7]: LAP4-GFP expression modulators in yeast, confirmation, cell-based, cherry picks, flow cytometry, mother/daughter gates (AID 2271;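 active = GFP response above 150% of the DMSO control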;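 also: ratio of sample to DMSO plate mean so 100% equals DMSO level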). Conditions: S. cerevisiae LAP4-GFP strain, 3 h, at 10 µM, stronger effect = higher value, 100 means same as DMSO control.
Test [8] is described as follows: modulators of MEP2-GFP levels in yeast, confirmation, S. cerevisiae, flow cytometry GFP, cherry picks (AID 2272;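 active = GFP response above 150% of the DMSO control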;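 also: ratio of well signal to plate DMSO mean so 100% equals DMSO level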). Conditions: S. cerevisiae MEP2-GFP strain, 3 h, at 10 µM, stronger effect = higher value.
Test [9] can be described thus: AGP1-GFP expression modulators, hit retest, confirmation, cell-based, flow cytometry, S. cerevisiae, cherry picks (AID 2273;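 active = GFP response above 150% of the DMSO level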;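 also: median GFP channel fluorescence over the whole cell population gate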). To be noted: S. cerevisiae AGP1-GFP strain, 3 h, at 10 µM.
Test [10] is described as follows: modulators of CIT2-GFP expression in yeast, confirmation, S. cerevisiae, GFP fusion, cherry picks, mother/daughter gates (AID 2274;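 active = GFP response above 150% of the DMSO level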). To be noted: S. cerevisiae CIT2-GFP strain, flow cytometry, 3 h, at 10 µM, stronger effect = higher value.
Where [11] appears, read: measured here: daughter cell gate.
Where [12] appears, read: measured here: mother cell gate.

For some assays here: Potency and affinity values are given separately. The source made the active and inactive calls.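 The calls were made as follows, unless noted: active = dose curve with midpoint inside tested range, moderate steepness, plateau gap beyond fit error, low compound glow and bead-link interference; inactive = the rest.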

Chain of Cell division control protein 42 homolog (Homo sapiens) (P60953 whole entry, looked up): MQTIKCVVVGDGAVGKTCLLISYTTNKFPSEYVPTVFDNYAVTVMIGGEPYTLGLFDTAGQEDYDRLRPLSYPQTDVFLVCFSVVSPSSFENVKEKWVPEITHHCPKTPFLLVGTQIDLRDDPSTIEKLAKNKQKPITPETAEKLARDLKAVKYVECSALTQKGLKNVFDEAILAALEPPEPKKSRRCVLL

`Cc1cc(C(=O)Cn2nc(C(=O)O)c3ccccc3c2=O)c(C)n1-c1ccc(OC(F)F)cc1`: the fluorescence, percent of control (lower = inhibition) in test [1] amounted to 28.1%. Further, in test [2], the GTP binding, percent of control was 75.5%. In addition, the result in test [3] and in test [4] was inactive.

In test [1], `COc1cccc(NC(=O)COC(=O)/C=C/c2ccc(Cl)cc2Cl)c1` returned a fluorescence, percent of control (lower = inhibition) of 48.4%. In test [2], this compound came in with a GTP binding, percent of control of 62%. The call in test [3] and in test [4] was inactive. The compound further gave a GTP binding signal, raw median fluorescence (lower = inhibition) (MCF (arbitrary fluorescence units)) in test [5] of 180.

In test [2], `COc1ccc(-c2cc(C#N)nc(N3CCNCC3)n2)cc1` came in with a GTP binding, percent of control of 153%. Also, the outcome in test [3] and in test [4] was inactive. For the same compound, the GTP binding signal, raw median fluorescence (lower = inhibition) (MCF (arbitrary fluorescence units)) in [5] worked out at 182.

`CCCc1nc2c(=O)n(C)c(=O)nc-2n(C)n1` gave a GTP binding, percent of control in test [2] of 84.4%. Besides, the compound was classed as inactive in test [3] and in test [4].

`CCOC(=O)c1cc([N+](=O)[O-])c([N+](=O)[O-])cc1NC(C)=O`: the GTP binding, percent of control in [2] was found to be 75%. Moreover, the compound was called inactive in test [3] and in test [4]. Moreover, in test [5], the GTP binding signal, raw median fluorescence (lower = inhibition) (MCF (arbitrary fluorescence units)) is 241.

Regarding `N#C/C(=C/c1ccc(N2CCCCC2)o1)C(=O)Nc1ccc2ccccc2c1`, in test [5], the GTP binding signal, raw median fluorescence (lower = inhibition) (MCF (arbitrary fluorescence units)) turned out to be 469.

As to `CS(=O)(=O)c1ccc(C(=O)OCC(=O)NC(=O)C2CCCCC2)cc1[N+](=O)[O-]`, in test [2], the GTP binding, percent of control is 76.2%. Moreover, the outcome in test [3] and in test [4] was inactive. The GTP binding signal, raw median fluorescence (lower = inhibition) (MCF (arbitrary fluorescence units)) in test [5] stood at 200.

Compound `OC(CNCCc1ccc(Cl)cc1)COc1ccc2ccccc2c1` (stereo not given) showed a fluorescence, percent of control (lower = inhibition) in test [1] of 40.2%. The GTP binding, percent of control in test [2] is 85.7%. For the same compound, the result in test [3] and in test [4] was inactive.

In test [1], `Cc1ccc(SC(CC(=O)c2ccc(C(C)(C)C)cc2)C(=O)O)cc1` (stereo not given) returned a fluorescence, percent of control (lower = inhibition) of 26.6%. Further, in test [2], the GTP binding, percent of control was 72.6%. In addition, the compound was classed as inactive in [3] and in test [4]. In test [5], this compound had a GTP binding signal, raw median fluorescence (lower = inhibition) (MCF (arbitrary fluorescence units)) of 240. The GFP response vs DMSO in test [6] is 95.8% (inactive); in test [6] (setting [11]), 94%; in test [6] (setting [12]) it was 97.3%; in test [8], 94.4% (inactive). The values for the GFP response relative to DMSO in test [7], in [7] (measured here: daughter cell gate response) and in [7] (measured here: mother cell gate response) were 106% (inactive), 103% and 111%, respectively. Further, the GFP response, % of DMSO in test [9] is 99.3% (inactive); in test [10], 92.2% (inactive); in test [10] (setting [11]), 90.5%; in [10] (setting [12]), 91.8%.

The compound `CCN(CC)c1ccc(/C=C(\C#N)C(=O)c2ccc(Br)cc2)cc1` had a GTP binding signal, raw median fluorescence (lower = inhibition) (MCF (arbitrary fluorescence units)) in test [5] of 0.

The compound `O=C(C#CC1CCCCC1)c1ccc([N+](=O)[O-])cc1` yielded a fluorescence, percent of control (lower = inhibition) in test [1] of 33%. For the same compound, in test [2], the GTP binding, percent of control is 177%. For the same compound, the call in test [3] and in [4] was inactive. Moreover, in [5], the GTP binding signal, raw median fluorescence (lower = inhibition) (MCF (arbitrary fluorescence units)) is 45.6.

In test [2], `Cc1cccc2cc(CN(Cc3cccs3)C(c3nnnn3C3CCCC3)C(C)C)c(=O)[nH]c12` (stereo not given) showed a GTP binding, percent of control of 60.6%. For the same compound, the compound was classed as inactive in test [3] and in test [4]. In test [5], the GTP binding signal, raw median fluorescence (lower = inhibition) (MCF (arbitrary fluorescence units)) turned out to be 207.

In [2], `CC(C)C(NCc1c(Cl)cccc1Cl)C(=O)O` (stereo not given) showed a GTP binding, percent of control of 81.2%. Besides, the compound was called inactive in test [4].

`CCCN1C(=O)/C(=C/C=C2\N(CC)c3ccccc3C2(C)C)SC1=S` yielded a GTP binding, percent of control in test [2] of 127%. The outcome in [3] and in [4] was inactive. For the same compound, the GTP binding signal, raw median fluorescence (lower = inhibition) (MCF (arbitrary fluorescence units)) in [5] was determined as 176.

`Cc1cc(C)c(C)c(C(=O)c2ccccc2C(=O)O)c1C` came in with a GTP binding, percent of control in test [2] of 122%. Moreover, the outcome in [3] and in [4] was inactive.

In test [2], `O=C(NCc1cccs1)c1cccnc1C(=O)O` registered a GTP binding, percent of control of 84.2%. Besides, the result in test [3] and in test [4] was inactive. Moreover, the GTP binding signal, raw median fluorescence (lower = inhibition) (MCF (arbitrary fluorescence units)) in test [5] was determined as 0.

As for `COc1ccc(-c2cc(=O)c3cc(OC)ccc3[nH]2)cc1`, the GTP binding signal, raw median fluorescence (lower = inhibition) (MCF (arbitrary fluorescence units)) in test [5] turned out to be 229.

In [2], `N#Cc1c(-c2ccccc2)nc(SCC(=O)Nc2ccccc2)[nH]c1=O` displayed a GTP binding, percent of control of 47.2%.

As to `CCOc1ccccc1-c1c2cc(O)c(=O)cc-2oc2cc(O)c(O)cc12`, the GTP binding signal, raw median fluorescence (lower = inhibition) (MCF (arbitrary fluorescence units)) in test [5] was 184.

Regarding `Cc1ccccc1N(CC(=O)N/N=C/c1ccccc1Cl)C(=O)c1ccccc1`, the GTP binding signal, raw median fluorescence (lower = inhibition) (MCF (arbitrary fluorescence units)) in test [5] came to 212.

Turning to `CCOC(=O)c1c(NC(=O)N/N=C/c2ccccc2OCC)sc(C(C)=O)c1C`, the GTP binding signal, raw median fluorescence (lower = inhibition) (MCF (arbitrary fluorescence units)) in test [5] is 238.

Take `O=S(=O)(c1cccc(-c2nnc(SCc3ccc(Cl)cc3)o2)c1)N1CCCCC1`: the GTP binding signal, raw median fluorescence (lower = inhibition) (MCF (arbitrary fluorescence units)) in [5] is 182.

`COC(=O)c1cccnc1SCCc1ccccc1` yielded a GTP binding, percent of control in test [2] of 125%. The compound further gave a GTP binding signal, raw median fluorescence (lower = inhibition) (MCF (arbitrary fluorescence units)) in test [5] of 72.5. Also, in test [4], the compound was called inactive.

`COc1ccc(OC)c(-c2c3cc(O)c(=O)cc-3oc3cc(O)c(O)cc23)c1`: the GTP binding signal, raw median fluorescence (lower = inhibition) (MCF (arbitrary fluorescence units)) in test [5] worked out at 137.

For the compound `O=C(O)c1ccccc1NCCc1ccc(Cl)cc1`, in [2], the GTP binding, percent of control stood at 87%. Besides, the result in [4] was inactive.
